Where “and” joins values, the source holds several entries; their conditions need not be identical. Identical values can stand only once. The whole screen tested about 310,000 compounds, of which about 11,000 (3.5%) were called active. Another 4% or so got no clear call; they are omitted. The sample holds actives, similar compounds and a random draw of the others, so the mix is not that of the screen. Unmarked numbers belong to inactive results. The call rests on the fitted dose curve; in most records, active means well fitted inhibition curve with a large enough effect; inconclusive means small, poorly fitted or top-dose-only effect, or another doubt; inactive means no such curve, though single readings can be large or run the other way.
Target: 4'-phosphopantetheinyl transferase ffp (Bacillus subtilis) (UniProt Q9F4F7)
Assay: qHTS Assay for Inhibitors of Bacillus subtilis Sfp phosphopantetheinyl transferase (PPTase);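 further: the enzyme is Sfp with the accession as filed and its product quenches rhodamine fluorescence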;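 on largest response in the series, negative = inhibition: 0% = enzyme reaction without inhibitor and -100% = no enzyme wells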
Settings: Biochemical Sfp PPTase activity
Method in brief: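 With Hepes-Na pH 7.6 buffer containing 10 mM MgCl2, Sfp (15 nM) modified BHQ-2-YbbR (12.5 uM) using rhodamine-CoA (5 uM). Two reads 30 minutes apart at 525/598 nm yielded each well's rate.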
Potency means the concentration at half of the fitted maximal effect.

Compound	largest response in the series, negative = inhibition [%]	Potency
CCOC(=O)c1sc(NC(=O)CSc2nc(C)cc(C(F)(F)F)n2)c(C#N)c1C		20 µM (active)
Cc1ccc(C(=O)NC23CC4CC(CC(C4)C2)C3)c(Cl)c1	2.46	
CCOC(=O)c1csc(NC(=O)Nc2cccc(OC)c2)n1	7.72	
CC(=O)NC(C)c1nc2ccccc2n1Cc1ccccc1F (stereo unspecified)	11	
COC(=O)c1cccc(N2C(=O)C3C4C=CC(CC4)C3C2=O)c1 (stereo unspecified)	11.5	
COc1cc(Cl)c(C)cc1NC(=O)CN1CCCCCC1	1.55	
Cc1ccc(NC(=O)c2cc(-c3ccc(C)o3)nc3ccccc23)nc1		10 µM (active)
CCc1ccc(NC(=O)CS(=O)CC(=O)N2CCN(c3ccccc3F)CC2)cc1 (stereo unspecified)	2.49	
Cc1ccccc1NC(=O)CSc1nc2ccc(Nc3nc(N4CCOCC4)nc(N4CCOCC4)n3)cc2s1	-16.9	
CC(=O)Nc1cccc(C(=O)Nc2nc(C)cs2)c1	-6.97	
O=C(Nc1ccc(S(=O)(=O)N2CCOCC2)cc1)c1ccc2ncsc2c1		50.1 µM (active)
COC(=O)c1cc(OCC(=O)NC2CCCc3ccccc32)cc(C(=O)OC)c1 (stereo unspecified)	-18.9	
COc1ccc(S(=O)(=O)n2nc(C)c(S(=O)(=O)N3CCOCC3)c2C)cc1	8.67	
CCOC(=O)c1cccc(NS(=O)(=O)c2c(C(=O)N3CCCCCC3)c(C)n(C)c2C)c1	2.36	
C=CC(=O)c1ccc2ccccc2c1		3.55 µM (active) and 31.6 µM (active)
Cc1cnc(NC(=O)c2ccc(Cl)nc2)s1	3.16	
c1ccc(-c2nc(NCc3ccco3)c3ccccc3n2)cc1		11.2 µM (active)
CNC(=S)NNC(=O)c1oc2nc(-c3ccccc3)cc(-c3ccco3)c2c1N		12.6 µM (active)
CCc1nc(Nc2ccc(NC(C)=O)cc2)c2oc3ccccc3c2n1	3.27	
CCCCNC(=O)c1ccccc1NC(=O)c1ccccc1N(C)S(C)(=O)=O		50.1 µM (active)
CCC(c1nnnn1Cc1ccccc1)N(Cc1cc2cc(OC)ccc2[nH]c1=O)CC1CCCO1 (stereo unspecified)	-86	
Cc1ccc(C(=O)O/N=C(\N)c2ccccn2)cc1Cl	2.02	
Cc1c(Cl)cccc1NC(=O)NCCCN1CCCC1=O	4.97	

Compound	largest response in the series, negative = inhibition [%]	Potency
COc1cccc([C@@H]2Oc3ccc(Br)cc3C(=O)[C@H]2OC(=O)NCCc2ccc(OC)c(OC)c2)c1	-29.3	
O=C(N=C1SC2CS(=O)(=O)CC2N1c1cc(Cl)ccc1Cl)C1CC1 (stereo unspecified)	8.66	
COc1ccc(C2CC(c3ccc([N+](=O)[O-])cc3)=NN2C(C)=O)cc1 (stereo unspecified)	0.697	
CCc1c(C)nc(N)n2c(SCC(=O)NC3CCCCC3)nnc12	11.3	
CCOC(=O)c1ccc(NC(=O)c2cccnc2)cc1	10.5	
CCn1c2ccc(F)cc2c2nnc(SCCN3CCOCC3)nc21	-2.54	
Cc1ccc(N2CCN(C(=O)c3cccs3)CC2)c(C)c1	-4.64	
COc1cc(OC)c(C(=O)N2CCCC2)cc1OC	10.6	
Cc1cc(=O)oc2c(C)c(OCC(=O)NCCc3ccc(S(N)(=O)=O)cc3)ccc12	11	
Cc1ccc(S(=O)(=O)c2c[nH]c3ccc(C)cc3c2=O)cc1	18.3	
O=C(CN1C(=O)COc2ccccc21)Nc1ccc(F)cc1		50.1 µM (active)
COc1cccc(C2CC(c3cccs3)=NN2C(=O)CSC2=NCCS2)c1OC (stereo unspecified)	-16	
Cc1ccc(OCCCC(=O)Nc2ccc(S(=O)(=O)Nc3cc(C)nc(C)n3)cc2)cc1	5.46	
CCCC[C@]12Cc3cc(OC)c(OC)cc3C(O1)C1=C(CC3(CCCCC3)OC1=O)O2	-4.17	
O=C(c1cccc(F)c1)N1CCN(c2ccc([N+](=O)[O-])c3cccnc23)CC1	1.54	
O=C(c1cnc(Cl)c(Cl)c1)N1CCN(S(=O)(=O)c2ccc(F)cc2)CC1	-5.59	
CC(=O)Nc1ccc(NC(=O)COc2ccc(-c3ccccc3)cc2)cc1	13.3	
O=C(CCC1CCCN(C(=O)c2ccc(F)c(F)c2)C1)N1CCN(c2ccccn2)CC1 (stereo unspecified)	7.09	
COCCOC(=O)C1=C(C)NC(=O)NC1c1cc2c(cc1Br)OCO2 (stereo unspecified)	10.6	
Cc1ccccc1Nc1nc(-c2cccnc2)cs1	-24.9	
CC(=O)N1Cc2ccccc2CC1C(=O)O (stereo unspecified)	6.16	
COc1ccc(N2CCN(C(=O)c3cn(C)c4ccc(S(=O)(=O)N5CCOCC5)cc4c3=O)CC2)cc1	1.25	
COc1cccc(CNC(=O)CCCC(=O)Nc2cccc([N+](=O)[O-])c2)c1	4.84	
